Source: ChEMBL document CHEMBL3988442, “University of Dundee, Small-Polar-MMV Screening Library” (2021)
Where “and” joins values, the source holds several entries; their conditions need not be identical. Equal entries are not always repeated. For some of these results: Entries with a potency or affinity are not part of this list.

How the values were obtained:
Parameters in all cases: scale not given: direction of the effect not stated beside the values
[1] = target: Protein translocase subunit SecA (Escherichia coli (strain K12)) (UniProt P10408); experiment: Assay to Identify E. coli SecA ATPase Inhibitors; format: functional; settings: 30 µM
[2] = target: T1, Ubiquitin-activating enzyme e1, putative (Leishmania donovani (strain BPK282A1)) (UniProt E9BSI1); experiment: Leishmania donovani Ubiquitin Activating Enzyme (LdE1); format: functional; settings: 30 µM
T1 sequence (whole entry): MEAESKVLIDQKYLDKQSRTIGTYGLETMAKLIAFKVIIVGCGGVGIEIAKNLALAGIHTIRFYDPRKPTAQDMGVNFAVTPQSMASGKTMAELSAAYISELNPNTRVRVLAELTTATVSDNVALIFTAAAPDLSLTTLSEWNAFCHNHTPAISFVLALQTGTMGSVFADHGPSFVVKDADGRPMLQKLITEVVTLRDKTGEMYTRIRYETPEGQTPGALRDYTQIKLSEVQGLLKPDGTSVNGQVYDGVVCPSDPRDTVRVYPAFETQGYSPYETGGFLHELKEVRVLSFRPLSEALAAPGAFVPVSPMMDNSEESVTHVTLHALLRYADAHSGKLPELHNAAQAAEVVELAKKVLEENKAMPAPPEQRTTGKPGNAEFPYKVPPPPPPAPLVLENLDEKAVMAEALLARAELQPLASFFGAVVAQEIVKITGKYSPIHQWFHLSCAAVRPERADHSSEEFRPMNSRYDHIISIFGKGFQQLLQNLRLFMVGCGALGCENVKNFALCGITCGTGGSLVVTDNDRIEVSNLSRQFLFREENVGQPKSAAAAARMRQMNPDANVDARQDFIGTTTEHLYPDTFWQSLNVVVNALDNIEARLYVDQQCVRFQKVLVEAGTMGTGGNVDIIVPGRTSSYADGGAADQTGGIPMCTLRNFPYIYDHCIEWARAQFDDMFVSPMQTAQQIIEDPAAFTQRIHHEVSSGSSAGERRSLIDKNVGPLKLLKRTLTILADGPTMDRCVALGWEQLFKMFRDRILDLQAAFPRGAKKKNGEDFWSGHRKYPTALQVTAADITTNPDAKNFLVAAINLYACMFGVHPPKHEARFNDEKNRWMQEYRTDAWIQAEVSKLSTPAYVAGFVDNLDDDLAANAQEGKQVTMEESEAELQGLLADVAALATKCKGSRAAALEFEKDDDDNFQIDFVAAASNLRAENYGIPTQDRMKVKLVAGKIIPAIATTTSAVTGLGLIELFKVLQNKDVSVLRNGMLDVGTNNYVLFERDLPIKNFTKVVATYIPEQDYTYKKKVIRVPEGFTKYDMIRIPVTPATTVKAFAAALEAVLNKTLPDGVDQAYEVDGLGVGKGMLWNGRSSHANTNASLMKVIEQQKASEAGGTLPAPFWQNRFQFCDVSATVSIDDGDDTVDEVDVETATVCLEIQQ

[3] = target: AMP-activated protein kinase, AMPK (Homo sapiens) (UniProt P54646+O43741+P54619+Q9UGJ0+Q9Y478+Q13131+Q9UGI9); experiment: AMP-dependent Kinase enzyme assay. An in vitro enzyme assay that detects ADP turnover that is directly proportional to AMPK activity. This uses naive AMPK that is activated during the assay with MK-8722; format: functional; settings: 30 µM
[4] = target: Sialic acid-binding Ig-like lectin 9 (Homo sapiens) (UniProt Q9Y336); experiment: Hs-Siglec9 ALPHAscreen SOP 20170721; settings: 10 µM
[5] = tested on: Trypanosoma cruzi; experiment: Trypanosoma cruzi phosphomannomutase and mannose-1-phosphate guanylyltransferase assay; format: functional; settings: 10 µM
[6] = target: T2, Arginase-2, mitochondrial (Homo sapiens) (UniProt P78540); experiment: in vitro enzyme assay to detect the production of urea directly proportional to the activity of Arginase II; format: functional; settings: 33.3 µM; also: in the data most compounds retested in dose-response had high values
T2 sequence (whole entry): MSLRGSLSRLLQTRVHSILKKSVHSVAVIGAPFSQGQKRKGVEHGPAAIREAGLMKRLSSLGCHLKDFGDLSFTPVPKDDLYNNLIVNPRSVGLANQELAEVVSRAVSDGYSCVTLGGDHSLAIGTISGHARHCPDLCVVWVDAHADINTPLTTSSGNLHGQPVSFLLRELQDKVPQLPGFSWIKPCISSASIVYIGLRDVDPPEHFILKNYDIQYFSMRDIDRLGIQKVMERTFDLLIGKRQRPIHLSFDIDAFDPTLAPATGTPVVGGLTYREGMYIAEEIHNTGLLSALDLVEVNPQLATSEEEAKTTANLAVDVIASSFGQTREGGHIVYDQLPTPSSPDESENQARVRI

[7] = target: T3, Proteasome subunit beta (Trypanosoma cruzi) (UniProt O96673); experiment: Trypanosoma cruzi proteasome chymotrypsin-like activity (TcProtChymo) assay.; also: in the data most compounds retested in dose-response had high values; format: functional; settings: 9.37 µM
T3 sequence (whole entry): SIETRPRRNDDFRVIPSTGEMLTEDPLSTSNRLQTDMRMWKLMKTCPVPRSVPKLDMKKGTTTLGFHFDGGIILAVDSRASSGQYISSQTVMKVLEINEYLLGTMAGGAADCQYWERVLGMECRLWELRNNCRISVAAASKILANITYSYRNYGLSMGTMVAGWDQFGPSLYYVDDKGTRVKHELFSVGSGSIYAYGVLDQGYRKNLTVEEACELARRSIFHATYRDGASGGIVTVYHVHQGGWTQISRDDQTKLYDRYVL

[8] = species on record: Homo sapiens; experiment: To identify inhibition of the IFN signalling (Jak-Stat) pathway via expression of an eGFP reporter gene under the control of an IFN-stimulated response element (ISRE) containing MxA promoter.; format: functional; settings: 30 µM
[9] = target: T4, Tyrosyl-tRNA synthetase, putative (Trypanosoma cruzi (strain CL Brener)) (UniProt Q4DSP6); experiment: Trypanosoma cruzi tyrosyl tRNA synthetase (TcYRS) _High Tyrosine SOP; format: functional; settings: 30 µM; also: in the data most compounds retested in dose-response had high values
T4 sequence (whole entry): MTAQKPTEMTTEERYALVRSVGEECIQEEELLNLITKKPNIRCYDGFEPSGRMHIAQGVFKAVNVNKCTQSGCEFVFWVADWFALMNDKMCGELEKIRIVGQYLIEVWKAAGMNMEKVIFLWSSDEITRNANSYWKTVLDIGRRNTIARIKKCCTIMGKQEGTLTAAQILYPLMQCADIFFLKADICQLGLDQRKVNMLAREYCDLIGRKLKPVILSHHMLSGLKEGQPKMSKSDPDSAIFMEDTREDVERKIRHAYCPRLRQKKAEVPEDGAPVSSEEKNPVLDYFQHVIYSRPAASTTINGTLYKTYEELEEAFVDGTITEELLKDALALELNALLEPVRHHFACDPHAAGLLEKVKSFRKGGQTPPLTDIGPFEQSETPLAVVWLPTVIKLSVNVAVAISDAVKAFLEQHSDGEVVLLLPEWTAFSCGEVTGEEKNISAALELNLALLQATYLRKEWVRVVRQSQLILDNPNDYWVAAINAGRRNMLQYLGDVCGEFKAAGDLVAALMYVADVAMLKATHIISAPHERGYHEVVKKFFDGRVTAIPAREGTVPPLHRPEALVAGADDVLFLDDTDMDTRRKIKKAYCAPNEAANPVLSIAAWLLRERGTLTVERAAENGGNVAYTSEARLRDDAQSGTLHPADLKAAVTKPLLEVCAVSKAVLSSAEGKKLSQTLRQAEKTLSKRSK

[10] = target: T4, Tyrosyl-tRNA synthetase, putative (Trypanosoma cruzi (strain CL Brener)); experiment: Trypanosoma cruzi tyrosyl tRNA synthetase (TcYRS) SOP; format: functional; settings: 30 µM
[11] = target: Chromo domain-containing protein 1 (Saccharomyces cerevisiae (strain ATCC 204508 / S288c) (Baker's yeast)) (UniProt P32657); experiment: ScCHD-1 Enzyme Inhibition Assay; format: functional; settings: 30 µM; also: in the data most compounds retested in dose-response had high values
[12] = tested on: N/A; experiment: Trypanosoma cruzi proteasome luciferase counter-screen; format: functional; settings: 9.37 µM

Chain of Chromo domain-containing protein 1 (Saccharomyces cerevisiae (strain ATCC 204508 / S288c) (Baker's yeast)) (P32657 whole entry, the tested form may be a part): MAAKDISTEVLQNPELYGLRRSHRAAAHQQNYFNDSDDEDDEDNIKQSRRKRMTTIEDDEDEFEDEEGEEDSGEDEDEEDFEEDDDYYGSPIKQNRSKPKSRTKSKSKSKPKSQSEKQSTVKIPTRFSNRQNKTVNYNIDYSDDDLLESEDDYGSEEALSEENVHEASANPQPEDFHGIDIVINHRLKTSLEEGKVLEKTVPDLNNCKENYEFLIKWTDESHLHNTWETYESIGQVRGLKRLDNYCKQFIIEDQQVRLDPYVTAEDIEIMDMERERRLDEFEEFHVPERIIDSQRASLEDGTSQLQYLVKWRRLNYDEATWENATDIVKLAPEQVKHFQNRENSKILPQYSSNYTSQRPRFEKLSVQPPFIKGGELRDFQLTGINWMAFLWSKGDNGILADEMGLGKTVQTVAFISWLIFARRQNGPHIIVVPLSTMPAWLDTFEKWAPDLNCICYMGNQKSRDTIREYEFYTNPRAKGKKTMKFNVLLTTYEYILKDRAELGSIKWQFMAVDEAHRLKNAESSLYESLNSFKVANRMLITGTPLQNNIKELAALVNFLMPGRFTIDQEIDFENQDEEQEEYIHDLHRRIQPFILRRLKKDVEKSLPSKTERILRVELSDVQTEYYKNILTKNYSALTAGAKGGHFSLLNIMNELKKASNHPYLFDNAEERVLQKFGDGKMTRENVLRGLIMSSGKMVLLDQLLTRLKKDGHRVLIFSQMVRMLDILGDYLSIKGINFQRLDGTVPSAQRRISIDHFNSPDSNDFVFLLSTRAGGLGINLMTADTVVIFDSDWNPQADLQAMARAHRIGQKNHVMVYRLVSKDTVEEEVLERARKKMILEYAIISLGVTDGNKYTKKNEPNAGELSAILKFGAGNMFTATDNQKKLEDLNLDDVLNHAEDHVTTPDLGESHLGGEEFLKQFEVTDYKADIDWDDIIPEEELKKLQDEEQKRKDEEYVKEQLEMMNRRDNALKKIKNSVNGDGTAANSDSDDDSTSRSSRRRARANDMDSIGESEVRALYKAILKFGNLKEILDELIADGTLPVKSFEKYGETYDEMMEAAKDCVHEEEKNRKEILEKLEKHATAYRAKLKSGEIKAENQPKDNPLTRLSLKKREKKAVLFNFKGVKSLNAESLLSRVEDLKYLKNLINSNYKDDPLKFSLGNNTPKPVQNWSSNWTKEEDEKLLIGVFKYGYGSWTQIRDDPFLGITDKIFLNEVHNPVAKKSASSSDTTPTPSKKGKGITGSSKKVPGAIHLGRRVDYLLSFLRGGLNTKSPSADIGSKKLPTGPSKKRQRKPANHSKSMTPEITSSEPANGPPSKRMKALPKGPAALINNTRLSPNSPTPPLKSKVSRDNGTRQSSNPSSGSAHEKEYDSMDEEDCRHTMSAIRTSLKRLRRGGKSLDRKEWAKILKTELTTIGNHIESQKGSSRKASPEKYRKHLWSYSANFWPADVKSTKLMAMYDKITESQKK
Chain of Protein translocase subunit SecA (Escherichia coli (strain K12)) (P10408 whole entry): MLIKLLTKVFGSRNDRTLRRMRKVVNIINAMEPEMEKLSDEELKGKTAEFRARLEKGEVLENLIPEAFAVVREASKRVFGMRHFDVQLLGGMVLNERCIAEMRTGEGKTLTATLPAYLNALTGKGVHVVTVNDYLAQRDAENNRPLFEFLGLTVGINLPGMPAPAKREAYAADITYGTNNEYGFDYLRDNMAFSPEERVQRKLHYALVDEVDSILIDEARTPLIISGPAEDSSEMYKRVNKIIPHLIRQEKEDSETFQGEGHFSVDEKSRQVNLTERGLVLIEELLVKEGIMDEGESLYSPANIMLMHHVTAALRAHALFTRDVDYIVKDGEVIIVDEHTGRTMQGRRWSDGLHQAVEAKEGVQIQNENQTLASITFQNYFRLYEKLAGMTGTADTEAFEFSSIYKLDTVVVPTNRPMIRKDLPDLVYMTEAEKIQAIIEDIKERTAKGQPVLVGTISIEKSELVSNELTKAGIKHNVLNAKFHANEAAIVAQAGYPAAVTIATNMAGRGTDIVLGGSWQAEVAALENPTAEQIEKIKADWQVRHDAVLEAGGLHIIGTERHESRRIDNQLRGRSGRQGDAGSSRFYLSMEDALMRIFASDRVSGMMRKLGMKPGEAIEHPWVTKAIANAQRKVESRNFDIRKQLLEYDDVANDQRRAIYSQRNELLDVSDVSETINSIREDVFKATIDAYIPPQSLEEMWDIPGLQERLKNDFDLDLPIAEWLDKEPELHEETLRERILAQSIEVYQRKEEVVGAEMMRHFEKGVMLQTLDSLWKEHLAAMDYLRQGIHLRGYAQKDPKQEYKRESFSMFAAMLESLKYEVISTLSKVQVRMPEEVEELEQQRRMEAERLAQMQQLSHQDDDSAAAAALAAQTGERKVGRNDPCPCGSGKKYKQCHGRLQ
Chain of Sialic acid-binding Ig-like lectin 9 (Homo sapiens) (Q9Y336 whole entry): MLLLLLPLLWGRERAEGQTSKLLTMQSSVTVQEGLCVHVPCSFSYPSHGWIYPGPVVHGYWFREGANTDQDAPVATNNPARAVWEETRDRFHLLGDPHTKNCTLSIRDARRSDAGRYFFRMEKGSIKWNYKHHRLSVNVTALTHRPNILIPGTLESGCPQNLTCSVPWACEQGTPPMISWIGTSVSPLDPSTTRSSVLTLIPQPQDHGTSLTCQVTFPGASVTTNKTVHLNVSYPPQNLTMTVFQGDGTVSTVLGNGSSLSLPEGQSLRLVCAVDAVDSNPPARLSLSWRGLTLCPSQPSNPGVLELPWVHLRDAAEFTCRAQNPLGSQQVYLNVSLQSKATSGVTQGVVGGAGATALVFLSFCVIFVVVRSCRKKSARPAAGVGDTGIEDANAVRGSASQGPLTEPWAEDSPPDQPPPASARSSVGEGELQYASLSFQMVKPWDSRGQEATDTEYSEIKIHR

Row | Structure (SMILES) | Percent Effect [1] | Percent Effect [2] | Percent Effect [3] | Percent Effect [4] | Percent Effect [5] | Percent Effect [6] | Percent Effect [7] | Percent Effect [8] | Percent Effect [9] | Percent Effect [10] | Percent Effect [11] | Percent Effect [12]
1 | Cn1ncc2c1C(COCC1CC1)CN(Cc1ccoc1)C2 (centres undefined) | -1.65% | 18.9% | 1.61% | -6.93% | 2.83% | 9.87% | 23.8% | 27.7% | 5.41% | 20.5% | 2.77% | 
2 | CN(C)CC1(O)CCN(S(=O)(=O)c2ccc(F)cc2)C1 (centres undefined) | -4.76% | 20.3% | 6.17% | -4.76% | 3.36% | -3.94% | 17.3% | 10.1% | 5.38% | 9.09% | 65.3% | 
3 | CCC(=O)N1CCC(c2nnc(Cn3cccn3)n2C2CC2)CC1 | -5.96% | 18.1% | -4.09% | 12.6% | 2.23% | -0.442% | 8.07% | -1.41% | 4.21% | 12.8% | -0.227% | 
4 | N#CC(Sc1nnnn1C1CCOCC1)C1CCCCC1 (centres undefined) | -4.28% | 2.67% | 0.0297% | 9.31% | -5.55% | 0.521% | 7.32% | -0.799% | 3.83% | 6.17% | -4.6% | 
5 | Cc1cc(C)n(CC2CCCCN2CC(=O)Nc2nncs2)n1 (centres undefined) | -3.75% | 8% | -5.11% | 15% | 7.69% | 14.6% | 0.349% | 13.2% | 6.01% | 16.1% | -8.51% | 
6 | O=C(c1cccnc1-n1cncn1)N1CCN(CC2CC2)CC1 | -2.35% | 16.2% | -2.56% | 20.3% | 5.79% | 1.91% | 11.9% | 1.6% | 3.7% | 9.76% | -2.97% | 
7 | CCc1ccc(CN2CC[C@H]3C[C@H](c4nnc(C)[nH]4)O[C@@H]3C2)o1 | -2% | 0% | -2.87% | 34.9% | 9.52% | -6.79% | 17.2% | 9.84% | 0% | -1.24% | -3.68% | 
8 | Cc1cc(S(=O)(=O)Nc2cccc(-n3cccc3)c2)sc1C(=O)O | 1.39% | 0% | 12.1% | 7.4% | 4.99% | -0.248% | 36.5% and 37.6% and 37.3% | -6.8% | -43% | -38.3% | 32.5% | 19.1% and 16.4%
9 | COc1ccc(Cl)cc1C(=O)N1CCOC2(CNCCOC2)C1 (centres undefined) | -5.73% | -2.7% | 0.241% | -0.752% | -3.86% | -1.43% | 7.59% and 10.9% and 31.4% | -6.05% | 2.65% | 4.88% | -2.64% | 12.4% and 13.6%
10 | C[C@H](O)CNC(=O)c1cnc(-c2ccccc2)nc1O | -3.97% | 10.8% | -6.61% | 24.9% | 4.83% | 19.1% | 11.7% | -5.82% | 2.65% | 17.1% | -9.28% | 
11 | Cc1ccc(NC2CCN(C(=O)CCc3ccco3)CC2)nn1 | -5.56% | 2.7% | 6.46% | 1.2% | 0.836% | 0.554% | 21.9% and 32.9% and 29.3% | 8.89% | 11.9% | -1.22% | 0.23% | -1.73% and 1.88%
